An excerpt weighted towards active compounds, which were near 1.8% of everything screened.
p53ts 32C kill: kills p53ts cells at the permissive temperature; H1299-p53A138V at 32C, ATP luminescence viability, 24 h; AID 924; Potency, µM (top dose mostly 46.1 µM), for the others: at the top dose activity change, negative = cytotoxicity, actives largely listed as cytotoxic; 130,000 compounds, 0.93% hits;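 note: 0% = DMSO and -100% = full killing by reference compound; nearly all actives have a fitted effect of over 55% in size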
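ATP-content luminescence (ATPlite) read-out after 24 h compound exposure at 32C in H1299-p53A138V cells (600/well). Tested up to 46 uM. Normalized to DMSO (0%) and 100 uM tamoxifen (100% killing); Hill-fit AC50.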
p53ts 39C kill: kills p53ts cells at the nonpermissive temperature; H1299-p53A138V viability at 39C, ATP luminescence, 24 h; Potency, µM (highest dose often 46.1 µM), for the others: top-dose activity change, negative = cell killing, hits mostly cytotoxic; 130,000 compounds, 1.5% hits; note: % is set by controls: 0 for no effect and ±100 for the full control effect; nearly all actives have a fitted effect of over 55% in size
IkB signaling: suppresses IkB signaling in ABC-DLBCL reporter cells; 110,000 compounds, 0.04% hits; ABC-DLBCL IkBa-CBG/CBR dual luciferase ratio, 4 h; response scale: scaled: untreated 0%, proteasome inhibitor 100%; Potency, µM (doses to about 57.1 µM), inactives show top-dose IkBa stabilization activation; active = well fitted curve in the direction sought with a large enough effect in the signal ratio, not every such curve was filed as active; inconclusive = small, poorly fitted or top-dose-only effect, or a change in a side signal; the % refers to the signal ratio;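 note: the direction sought is a rising ratio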
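Luminescence ratio of IκBα-fused green versus native red beetle luciferase in OCI-Ly3 cells, 4 h post-doxycycline with compound; red signal alone, scaled from basal (0%) to zero light (-100%), flagged nonspecific or cytotoxic effects.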
Imprint erasure: induces erasure of genomic imprints in mouse ES cells. mouse ES Peg3-LacZ reporter, beta-gal luminescence, 40 h. Potency, µM (titrated, usually from 60.7 µM), for inactives: top-dose activity change, positive = activation, hits mostly activators. 110,000 compounds, 0.02% hits
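Each well holds 300 Peg3LacZ-Neo (maternal) female ES cells incubated 40 h at 37C, 5% CO2. LacZ is measured by BetaGlo luminescence, with AC50 and maximum efficacy derived from dose-response curves.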
Starred values were filed as active, the others as inactive; ? = inconclusive; nt = not tested or not shown; ! = repeats disagree; [ ] = remark or other dose. Unless noted, calls come from the whole dose curve; as a rule, active = well fitted curve in the direction sought with a large enough effect; inconclusive = small, poorly fitted or top-dose-only effect, or another doubt; inactive = no such curve, though single readings can be large; an effect the other way counts as inactive or inconclusive. Potency is the fitted concentration of half-maximal effect.

SMILES	p53ts 32C kill	p53ts 39C kill	IkB signaling	Imprint erasure
OC[C@@H]1O[C@@H](n2cnc3c(Nc4ccccc4)ncnc32)[C@@H](O)[C@H]1O	-22%	-22%	?	nt
CC(C)COc1ccc(C(=O)N(Cc2cccc(F)c2)C2CCS(=O)(=O)C2)cc1 (stereo not drawn)	7%	-10%	?	-9%[10.9 µM]
COc1ccc(S(=O)(=O)N(CCc2ccccc2)CC(=O)Nc2cc(C)ccc2C)cc1	7%	-17%	?	-12%[10.9 µM]
Cc1cc(C)cc(C(=O)Nc2ccc(-c3nc4ncccc4o3)cc2)c1	-22%	10µM*	?	-6%[10.9 µM]
CCCOC1(C(F)(F)F)NC(=O)N(c2ccc(Cl)cc2)C1=O (stereo not drawn)	8%	3%	-3%	2%[10.9 µM]
C=CCn1c(SCC(=O)NCC2CCCO2)nc2scc(-c3ccco3)c2c1=O (stereo not drawn)	13%	-5%	2%	-11%
CCc1ccccc1NC(=O)c1ccc(Cn2nc(N3CCN(c4ccccc4)CC3)ccc2=O)o1	19%	22%	?	-11%[10.9 µM]
Cc1ccc(-n2ncc3c(N(C)Cc4ccccc4)ncnc32)cc1	?	16µM*	2%	-12%[10.9 µM]
N[C@H](Cc1ccc(O)c(I)c1)C(=O)O	nt	nt	-2%	nt
COc1cccc(NC(=S)N/N=C2/CCCCc3ccccc32)c1	?	22µM*	nt	nt
Cc1ccc(OCc2nc(-c3ccccn3)no2)c(Br)c1	10µM*	?	0%	-69%
Cc1ccc(S(=O)(=O)/C=C\C#N)cc1	13µM*	13µM*	?	-78%
CC(=O)NCCNc1nc(-c2ccc3c(c2)OCO3)nc2ccccc12	-7%	-6%	1%[11.4 µM]	29%
Cc1ccc(S(=O)(=O)Nc2cccc(-c3ccc(N4CCCCC4)nn3)c2)s1	13µM*	1µM*	-1%	-11%[10.9 µM]
COc1ccc(NC(=O)Cn2c(=O)n(-c3ccccc3)c(=O)c3c4c(sc32)CCCC4)cc1	?	25µM*	?	8%[10.9 µM]
Cc1ccc(S(=O)(=O)N[C@@H](Cc2ccccc2)C(=O)CCl)cc1	6.3µM*	3.2µM*	?	-32%
C[C@@H]1CN(CCCn2c3ccccc3c3ccccc32)C[C@H](C)N1	16%	25µM*	?	-24%
NC(=NC1C2CC3CC(C2)CC1C3)Nc1ccc(I)cc1 (stereo not drawn)	-8%	25µM*	1%	-10%
CN(C)c1ccc(-c2nc(-n3ccnc3)c3ccccc3n2)cc1	10µM*	13µM*	-1%[11.4 µM]	-79%
Cc1ccc(Cl)cc1-n1ncc2c(NC3CCCCC3)ncnc21	-1%	4%	?	-8%[10.9 µM]
CC1=C(c2ccc(C(C)C)cc2)S(=O)(=O)N=C1N1CCC(C(=O)Nc2ccc(C)cc2)CC1	?	13µM*	2%	-22%[10.9 µM]
COc1cccc(NC(=O)COc2ccccc2C(N)=O)c1	16µM*	10µM*	?	-79%
CC(=O)Oc1c(S(=O)(=O)c2ccc(C)cc2)c(C)nn1C(C)(C)C	-5%	5%	?	-14%
CCOc1ccccc1Nc1nc(-c2cccc(Cl)c2)c2c(n1)-c1ccccc1OC2	?	13µM*	?	-13%[10.9 µM]
CCSc1nnc(NC(=O)c2ccccn2)s1	10µM*	10µM*	?	-85%
SMILES	p53ts 32C kill	p53ts 39C kill	IkB signaling	Imprint erasure
CCOC(=O)c1ccccc1NC(=O)CSc1nc2cn(CC)nc2c(=O)n1Cc1ccc(Cl)cc1	6%	-21%	-2%	-6%[10.9 µM]
Cc1ccc(OCCSc2nc(-c3ccccc3C)nc3cc(=O)[nH]n23)cc1Cl	8%	25µM*	?	23%[10.9 µM]
COc1ccc(CCNC(=O)CCCn2c(=O)c3ccccc3n(CC(=O)Nc3cc(Cl)ccc3C)c2=O)cc1OC	?	13µM*	-2%	-1%[10.9 µM]
O=C(O)CNCCc1ccccc1	5%[9.22 µM]	3%[9.22 µM]	1%[11.4 µM]	-5%[10.9 µM]
COC(=O)c1ccc2c(=O)n(CCCCCC(=O)N3CCN(c4ccccc4)CC3)c(=O)[nH]c2c1	?	?	?	-8%
Cc1ccccc1S(=O)(=O)Cc1ccc(C(=O)N2CCN(c3cccc(C)c3C)CC2)o1	?	13µM*	?	-34%
Cc1ccc(Sc2ccc(N3CCC(C(=O)Nc4cc(C)cc(C)c4)CC3)nn2)cc1	?	13µM*	?	-1%[10.9 µM]
CCOC(=O)c1c(C)[nH]c(C)c1S(=O)(=O)NCC(=O)N(C)c1ccc(C)c(C)c1	10%	-9%	0%	-6%[10.9 µM]
Cc1ccc(Cn2c(SCC(=O)NCc3ccccc3Cl)nc3ccsc3c2=O)cc1	7%	10µM*	0%	16%[10.9 µM]
COc1ccc(-c2n[nH]c(C)c2-c2ccc(Cl)cc2)c(O)c1OC	13µM*	?	?	-23%
CCOc1ccccc1NC(=O)CN1C(=O)COc2ccc(S(=O)(=O)NC3CCCC3)cc21	2%	nt	nt	nt
CCc1ccccc1NC(=O)C(C)n1nc(-c2ccc(C)c(C)c2)ccc1=O (stereo not drawn)	-7%	3%	2%	-8%[10.9 µM]
COc1ccccc1-c1cc(C(=O)N2CCc3ccccc3C2)no1	-27%	-17%	?	-28%
CN(Cc1ccco1)c1cc(-c2cccc(C#N)c2)ncn1	3%	-7%	-1%[11.4 µM]	-7%
CCOc1ccc(N2CC(c3nc4ccccc4n3CCCOc3ccccc3)CC2=O)cc1 (stereo not drawn)	-6%	-5%	?	-5%[10.9 µM]
Cc1ccc(C)c(CNC(=O)c2ccc3c(c2)nc2n3CCC(C)C2)c1 (stereo not drawn)	-13%	-3%	?	-10%[10.9 µM]
CN1C[C@@H](O)[C@@H](O)[C@@H](O)[C@@H]1CO	nt	nt	-3%	nt
O=C(/C=C/c1ccc(O)cc1)c1cccs1	32µM*	?	nt	-92%
CC(CNC(=O)c1ccc2c(c1)nc1n2CCCCC1)c1ccccc1 (stereo not drawn)	?	13µM*	?	-12%[10.9 µM]
COc1ccc(C2=CC(c3cc(Br)ccc3F)n3c(nc4ccccc43)N2)cc1 (stereo not drawn)	16µM*	10µM*	23%	-17%[10.9 µM]
O=C1/C(=C/Nc2ccc3c(c2)OCO3)CCc2ccccc21	4µM*	6.3µM*	?	-95%
Cc1ccc(-n2c(SCc3cccc(F)c3)nc3[nH]ncc3c2=O)cc1C	-18%	0%	-3%	-10%[10.9 µM]
O=C(O)CCCCn1ccc(=O)[nH]c1=O	3%[9.22 µM]	12%[9.22 µM]	0%[11.4 µM]	-9%[10.9 µM]
C=CCN1C=CC(=C/C=C(/C#N)C(=O)OCC)C=C1	10µM*	?	nt	nt
Cc1ccc2c(c1)C(=O)C(=O)N2Cc1ccc(OC(C)C)cc1	?	16µM*	5%	-26%[10.9 µM]
O=C(Nc1ccccc1C(F)(F)F)c1noc2c1CCCCC2	13µM*	13µM*	3%	-9%[10.9 µM]
CCN1CCN(c2ncnc3c2cnn3-c2ccc(C)cc2)CC1	-17%	?	-1%	-12%[10.9 µM]

Screens deposited in PubChem BioAssay by National Center for Advancing Translational Sciences (NCATS).
